The chains are these.
B1: PhoQ; a variant is named by its letters at X, in order, P23837 (parent)
chain: MKKLLRLFFPLSLRVRFLLATAAVVLVLSLAYGMVALIGYSVSFDKTTFRLLRGESNLFYTLAKWENNKLHVELPENIDKQSPTMTLIYDENGQLLWAQRDVPWLMKMIQPDWLKSNGFHEIEADVNDTSLLLSGDHSIQQQLQEVREDDDDAEMTHSVAVNVYPATSRMPKLTIVVVDTIPVELKSSYMVWSWFIYVLSANLLLVIPLLWVAAWWSLRPIEALAKEVRELEEHNRELLNPATTRELTSLVRNLNRLLKSERERYDKYRTTLTDLTHSLKTPLXXLQXXLRSLRSEKMSVSDAEPVMLEQISRISQQIGYYLHRASMRGGTLLSRELHPVAPLLDNLTSALNKVYQRKGVNISLDISPEISFVGEQNDFVEVMGNVLDNACKYCLEFVEISARQTDEHLYIVVEDDGPGIPLSKREVIFDRGQRVDTLRPGQGVGLAVAREITEQYEGKIVAGESMLGGARMEVIFGRQHSAPKDE

Over roughly 140,000 sequences, “enrichment ratio after two sorts for PhoP signalling” has its median near 0; the highest 2% begin near 11. The full list was thinned out, with the highest values kept by preference. Some results are limits rather than exact numbers.

This assay covers variants of B1. The assay is described as follows: enrichment ratio after two sorts for PhoP signalling (ratio (wild type AVST 3.29)); higher = more functional. The note with it: with PhoP (E. coli).
On to TNRW, for which the enrichment ratio is ≤ 0.25.

In the case of LWKV, the enrichment ratio was ≤ 0.25.

Regarding IVDK, the enrichment ratio is ≤ 0.25.

EHTD: the enrichment ratio was ≤ 0.25.

In the case of NKKA, the enrichment ratio is ≤ 0.25.

Consider MHGI, for which the enrichment ratio is ≤ 0.25.

For the variant QKAH, the enrichment ratio was ≤ 0.25.

Take KQVW: the enrichment ratio is ≤ 0.25.

With ECVR, the enrichment ratio was ≤ 0.25.

Turning to KPPV, the enrichment ratio is ≤ 0.25.

Take KAGN: the enrichment ratio was ≤ 0.25.

Take MEGN: the enrichment ratio stood at 10.8.

Turning to MAGN, the enrichment ratio is 13.5.

NAGN: the enrichment ratio is ≤ 0.25.

On to MCGN, for which the enrichment ratio came out at 16.3.

As to MMGN, the enrichment ratio was ≤ 0.25.

Take WWPI: the enrichment ratio is ≤ 0.25.

Regarding DCFD, the enrichment ratio is ≤ 0.25.

Turning to MIAD, the enrichment ratio was ≤ 0.25.

Turning to MDYF, the enrichment ratio was ≤ 0.25.

In the case of MIYI, the enrichment ratio came to 24.3.

Regarding MILQ, the enrichment ratio turned out to be 14.

With MIFA, the enrichment ratio was ≤ 0.25.

Turning to MIYF, the enrichment ratio was found to be 24.3.

With MKAA, the enrichment ratio was ≤ 0.25.

For MIAA, the enrichment ratio was found to be 11.7.

With MITA, the enrichment ratio is ≤ 0.25.

Take MTYF: the enrichment ratio amounted to 7.02.

As for MELQ, the enrichment ratio was 3.81.

In the case of MIWI, the enrichment ratio amounted to 3.74.

As to KCES, the enrichment ratio was ≤ 0.25.

Take FVYA: the enrichment ratio is ≤ 0.25.

For FGWI, the enrichment ratio is ≤ 0.25.

As for LDYV, the enrichment ratio is ≤ 0.25.

Consider DLSC, for which the enrichment ratio is ≤ 0.25.

With IAQI, the enrichment ratio was ≤ 0.25.

In the case of MILA, the enrichment ratio amounted to 1.31.

In the case of MIHF, the enrichment ratio came to 3.77.

On to MITH, for which the enrichment ratio is ≤ 0.25.

As to MISK, the enrichment ratio is ≤ 0.25.

For MIFC, the enrichment ratio is ≤ 0.25.

On to MIYH, for which the enrichment ratio worked out at 7.94.

Turning to MILY, the enrichment ratio was 0.599.

Take MITI: the enrichment ratio is 14.6.

With MIGF, the enrichment ratio amounted to 11.9.

For the variant MISC, the enrichment ratio amounted to 23.

MIMF: the enrichment ratio worked out at 0.51.

In the case of MIGH, the enrichment ratio stood at 18.2.

NIWL: the enrichment ratio is ≤ 0.25.

On to WCMF, for which the enrichment ratio was ≤ 0.25.

As to KFLW, the enrichment ratio was ≤ 0.25.

Regarding SFFA, the enrichment ratio was ≤ 0.25.

Consider IEDQ, for which the enrichment ratio was ≤ 0.25.

As for TAFY, the enrichment ratio worked out at 2.48.

RVSG: the enrichment ratio is ≤ 0.25.

In the case of LAEY, the enrichment ratio is ≤ 0.25.

With GIVQ, the enrichment ratio was 2.03.

Regarding MIFT, the enrichment ratio was ≤ 0.25.

As to MIAT, the enrichment ratio came to 12.1.

In the case of MITV, the enrichment ratio was 17.2.

For MILT, the enrichment ratio was ≤ 0.25.

Take MSAQ: the enrichment ratio came out at 9.85.

Turning to MIMV, the enrichment ratio is ≤ 0.25.

For the variant MFAQ, the enrichment ratio was ≤ 0.25.

Take MIWV: the enrichment ratio is ≤ 0.25.

As for MIAQ, the enrichment ratio was determined as 14.7.

HFIN: the enrichment ratio was ≤ 0.25.

With LDFC, the enrichment ratio is ≤ 0.25.

For MDHH, the enrichment ratio is ≤ 0.25.

As to PDDC, the enrichment ratio is ≤ 0.25.

IFMI: the enrichment ratio was ≤ 0.25.

Take WEFI: the enrichment ratio is ≤ 0.25.

For the variant SLNC, the enrichment ratio is ≤ 0.25.

On to RGNC, for which the enrichment ratio is ≤ 0.25.

As for THNC, the enrichment ratio is 11.9.

On to NHNC, for which the enrichment ratio is ≤ 0.25.

With KSNC, the enrichment ratio was ≤ 0.25.

In the case of STNC, the enrichment ratio was ≤ 0.25.

Turning to NGNC, the enrichment ratio was ≤ 0.25.

As for TCNC, the enrichment ratio was 14.3.

As to TGNC, the enrichment ratio came out at 61.8.

In the case of SHNC, the enrichment ratio amounted to 0.752.

Consider SNNC, for which the enrichment ratio was 18.6.

On to KCNC, for which the enrichment ratio is ≤ 0.25.
